Assay results from PubChem BioAssay AID1159580 (chemical genetic matrix, 2015).
Screen size: about 5,500 compounds; about 2,000 (36%) were called active. Roughly 18% stayed inconclusive and do not appear here. Rule as the data show it: active = normalized growth mostly below about 0.91 (no sharp cut-off); inconclusive = no clear call, values can overlap the other calls; inactive = mostly above about 0.92. The list shows a part of the results.

Test: chemical genetic growth profiling, strain panel (AID 1159580);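 also: tested at 20 µM; growth read once vehicle control cultures reached saturation at 30 °C; 1 = growth at the plate median or of vehicle wells; lower values mean less growth of the strain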
Details: growth OD

Measured: normalized growth

CO[C@H]1CC(O[C@@H]2/C(C)=C/C[C@@H]3C[C@@H](C[C@]4(CC[C@H](C)[C@@H](C5CCCCC5)O4)O3)OC(=O)[C@@H]3C=C(C)/C(=N\O)[C@H]4OC/C(=C\C=C\[C@@H]2C)[C@]43O)O[C@@H](C)C1O (stereo not given in full)
active: S. cerevisiae deletion strains, locus YJR066W, strain TOR1, active compounds read low 0.659 | S. cerevisiae deletion strains, locus YKR001C, strain vps1, active compounds read low 0.745 | S. cerevisiae deletion strains, locus YLR039C, strain RIC1, active compounds read low 0.492 | S. cerevisiae deletion strains, locus YLR113W, strain HOG1, active compounds read low 0.284 | S. cerevisiae deletion strains, locus YLR262C, strain YPT6 (second series), active compounds read low 0.312 | S. cerevisiae deletion strains, locus YLR262C, strain YPT6, active compounds read low 0.415 | S. cerevisiae deletion strains, locus YLR342W, strain FKS1 (second series), active compounds read low 0.526 | S. cerevisiae deletion strains, locus YNL183C, strain NPR1, active compounds read low 0.512 | S. cerevisiae deletion strains, locus YPL051W, strain arl3, active compounds read low 0.8 | S. cerevisiae deletion strains, locus YPL106C, strain sse1, active compounds read low 0.62 | S. cerevisiae deletion strains, locus YPL256C, strain CLN2, active compounds read low 0.629
inactive: S. cerevisiae deletion strains, locus YKL009W, strain mrt4, active compounds read low 0.975 | S. cerevisiae deletion strains, locus YKL068W, active compounds read low 1 | S. cerevisiae deletion strains, locus YKL085W, strain MDH1 (second series), active compounds read low 0.997 | S. cerevisiae deletion strains, locus YKL085W, strain MDH1, active compounds read low 0.997 | S. cerevisiae deletion strains, locus YKL160W, strain elf1, active compounds read low 0.993 | S. cerevisiae deletion strains, locus YKL190W, strain CNB1, active compounds read low 0.982 | S. cerevisiae deletion strains, locus YKR026C, strain gcn3, active compounds read low 1.02 | S. cerevisiae deletion strains, locus YKR091W, strain srl3, active compounds read low 1.01 | S. cerevisiae deletion strains, locus YLL001W, strain dnm1, active compounds read low 0.974 | S. cerevisiae deletion strains, locus YLL026W, active compounds read low 1.01 | S. cerevisiae deletion strains, locus YLL041C, strain sdh2, active compounds read low 1.01 | S. cerevisiae deletion strains, locus YLR027C, strain aat2, active compounds read low 1.01 | S. cerevisiae deletion strains, locus YLR058C, strain SHM2, active compounds read low 0.987 | S. cerevisiae deletion strains, locus YLR102C, strain apc9, active compounds read low 0.997 | S. cerevisiae deletion strains, locus YLR221C, strain rsa3, active compounds read low 1.01 | S. cerevisiae deletion strains, locus YLR258W, strain gsy2, active compounds read low 1 | S. cerevisiae deletion strains, locus YLR268W, strain sec22, active compounds read low 0.928 | S. cerevisiae deletion strains, locus YLR320W, strain mms22, active compounds read low 0.96 | S. cerevisiae deletion strains, locus YLR330W, strain CHS5, active compounds read low 0.978 | S. cerevisiae deletion strains, locus YLR342W, strain FKS1, active compounds read low 0.985 | S. cerevisiae deletion strains, locus YLR357W, strain rsc2, active compounds read low 0.854 | S. cerevisiae deletion strains, locus YLR370C, strain arc18, active compounds read low 0.993 | S. cerevisiae deletion strains, locus YLR371W, strain rom2, active compounds read low 0.995 | S. cerevisiae deletion strains, locus YLR384C, strain iki3, active compounds read low 1.01 | S. cerevisiae deletion strains, locus YLR418C, strain cdc73, active compounds read low 0.936 | S. cerevisiae deletion strains, locus YML016C, strain PPZ1, active compounds read low 0.995 | S. cerevisiae deletion strains, locus YML032C, strain rad52, active compounds read low 0.987 | S. cerevisiae deletion strains, locus YML120C, strain ndi1, active compounds read low 0.995 | S. cerevisiae deletion strains, locus YML124C, strain tub3, active compounds read low 1 | S. cerevisiae deletion strains, locus YMR058W, strain fet3, active compounds read low 1.02 | S. cerevisiae deletion strains, locus YMR078C, strain ctf18, active compounds read low 0.986 | S. cerevisiae deletion strains, locus YMR125W, strain sto1, active compounds read low 1.03 | S. cerevisiae deletion strains, locus YMR129W, active compounds read low 1.02 | S. cerevisiae deletion strains, locus YMR205C, strain PFK2, active compounds read low 0.997 | S. cerevisiae deletion strains, locus YMR223W, strain ubp8, active compounds read low 0.993 | S. cerevisiae deletion strains, locus YMR231W, strain pep5, active compounds read low 0.998 | S. cerevisiae deletion strains, locus YMR263W, strain SAP30, active compounds read low 0.977 | S. cerevisiae deletion strains, locus YMR307W, strain GAS1, active compounds read low 0.911 | S. cerevisiae deletion strains, locus YNL067W, strain RPL9B, active compounds read low 0.988 | S. cerevisiae deletion strains, locus YNL071W, strain lat1, active compounds read low 1.02 | S. cerevisiae deletion strains, locus YNL209W, strain ssb2, active compounds read low 0.977 | S. cerevisiae deletion strains, locus YNL233W, strain BNI4, active compounds read low 0.971 | S. cerevisiae deletion strains, locus YNL248C, strain rpa49, active compounds read low 1.03 | S. cerevisiae deletion strains, locus YNL250W, strain rad50, active compounds read low 0.967 | S. cerevisiae deletion strains, locus YNL271C, strain bni1, active compounds read low 0.922 | S. cerevisiae deletion strains, locus YNL298W, strain CLA4, active compounds read low 0.933 | S. cerevisiae deletion strains, locus YNL307C, strain MCK1, active compounds read low 0.957 | S. cerevisiae deletion strains, locus YNL322C, strain KRE1 (second series), active compounds read low 1.02 | S. cerevisiae deletion strains, locus YNL322C, strain KRE1, active compounds read low 0.99 | S. cerevisiae deletion strains, locus YNR049C, strain mso1, active compounds read low 0.984 | S. cerevisiae deletion strains, locus YNR052C, strain pop2, active compounds read low 0.99 | S. cerevisiae deletion strains, locus YOL006C, strain TOP1, active compounds read low 0.901 | S. cerevisiae deletion strains, locus YOL012C, strain htz1 0.49 | S. cerevisiae deletion strains, locus YOL147C, strain pex11, active compounds read low 1.01 | S. cerevisiae deletion strains, locus YOR001W, strain rrp6, active compounds read low 0.986 | S. cerevisiae deletion strains, locus YOR061W, strain CKA2, active compounds read low 0.98 | S. cerevisiae deletion strains, locus YOR069W, strain VPS5, active compounds read low 0.99 | S. cerevisiae deletion strains, locus YOR070C, strain gyp1, active compounds read low 0.994 | S. cerevisiae deletion strains, locus YOR080W, strain dia2, active compounds read low 1.02 | S. cerevisiae deletion strains, locus YOR083W, strain WHI5, active compounds read low 1 | S. cerevisiae deletion strains, locus YOR106W, strain vam3, active compounds read low 1.05 | S. cerevisiae deletion strains, locus YOR136W, strain idh2, active compounds read low 0.974 | S. cerevisiae deletion strains, locus YOR144C, strain elg1, active compounds read low 0.999 | S. cerevisiae deletion strains, locus YOR184W, strain ser1, active compounds read low 0.991 | S. cerevisiae deletion strains, locus YOR231W, strain MKK1, active compounds read low 0.962 | S. cerevisiae deletion strains, locus YOR265W, strain rbl2, active compounds read low 0.995 | S. cerevisiae deletion strains, locus YOR270C, strain vph1, active compounds read low 0.991 | S. cerevisiae deletion strains, locus YOR290C, strain snf2, active compounds read low 1.04 | S. cerevisiae deletion strains, locus YOR316C, strain cot1, active compounds read low 0.99 | S. cerevisiae deletion strains, locus YPL055C, strain LGE1, active compounds read low 1 | S. cerevisiae deletion strains, locus YPL078C, strain atp4, active compounds read low 1.03 | S. cerevisiae deletion strains, locus YPL240C, strain hsp82, active compounds read low 1.01 | S. cerevisiae deletion strains, locus YPL241C, strain CIN2, active compounds read low 0.979 | S. cerevisiae deletion strains, locus YPR119W, strain clb2, active compounds read low 0.995 | S. cerevisiae deletion strains, locus YPR141C, strain kar3, active compounds read low 0.992 | S. cerevisiae deletion strains, locus YPR163C, strain tif3, active compounds read low 0.972 | S. cerevisiae deletion strains, locus YPR167C, strain met16, active compounds read low 0.985 | S. cerevisiae deletion strains, strain wtn01, active compounds read low 0.996 | S. cerevisiae strains, strain wild type, active compounds read low 0.985
